Laboratory results published in the supplement of paper PMC6555819.

Experiments:
Assay in all cases: PBM binding z-score (relative to random genomic background probes); higher = stronger binding; sequences stand for … in GC…GCGATTGACAGCGTAGAATGAAGG
[1] = system: RARb homodimer (NR concentration 270 nM)
Summary of the method: (§1)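 Antibodies against each partner of ligand-free nuclear receptor dimers (one per run) detected binding on custom Agilent 4×180K protein-binding microarrays after 1 h incubation. The double-stranded probes had 34-nt variable regions carrying direct-repeat seeds, single-nucleotide variants, half-site ablations and random human genomic background sequences. Binding z-scores, from regression-normalized fluorescence, use the random background probes as reference.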

[2] = system: RARg:RXRa (NR concentration 270 nM, RXRa partner concentration 90 nM)
Summary of the method: as §1

[3] = system: RARg homodimer (NR concentration 270 nM)
Summary of the method: as §1

[4] = system: RXRa DBDmut IVT, anti-RXR (DBD mutation: RXRa K156A/R161A, NR concentration 90 nM)
Summary of the method: as §1

[5] = system: RXRa homodimer (NR concentration 180 nM)
Summary of the method: as §1

[6] = system: THRa:RXRa (NR concentration 90 nM, RXRa partner concentration 90 nM)
Summary of the method: as §1

[7] = system: THRa homodimer (NR concentration 90 nM)
Summary of the method: as §1

[8] = system: VDR:RXRa (NR concentration 270 nM, RXRa partner concentration 90 nM)
Summary of the method: as §1

[9] = system: VDR homodimer (NR concentration 270 nM)
Summary of the method: as §1

Sequence	PBM binding z-score [1]	PBM binding z-score [2]	PBM binding z-score [3]	PBM binding z-score [4]	PBM binding z-score [5]	PBM binding z-score [6]	PBM binding z-score [7]	PBM binding z-score [8]	PBM binding z-score [9]
CCGAGTAGGTTATGGGGGATTCAGGCAACGGTGA	1.28	1.3	1.08	0.281	0.959	1.58	1.7	1.45	1.12
CGAACTAGGTCATCCAGGACAGTGACTACATTGA	3.11	4.13	4.54	2.28	2.93	3.77	2.2	4.29	1.69
ACAGACAGGTGATGAAGGCAACTCAGGCTATCAT	-0.412	0.106	0.345	-0.405	0.152	0.815	-0.588	-0.257	-0.37
TAGCCTAGGTCATTGGGCCAGTATGGTACGCATC	2.8	3.75	3.81	1.46	2.73	2.81	0.583	2	0.715
GCTAGTTGGTCAGTATAAGGTCACACACCGGTCG	4.41	4.28	3.75	0.514	3.9	4.29	5.46	3.24	2.76
TCTTGTAGATCTATAGAGGTTAAGAAAGTGCGCT	1.12	0.795	0.399	0.575	1.43	1.35	-0.418	1.65	0.121
TCATATAGGTAAAGGTGATAGTCGAACGATATGA	0.45	0.866	0.944	0.699	1.19	0.353	-0.589	0.559	-0.591
TCTATTAGTGGATTAGGGCAACCGAAACAGCGGA	0.492	0.384	0.643	1.06	0.49	0.449	0.4	0.547	0.393
CCTACTGGGGCATAAGGTTACCATAAGCCAGCCC	1.86	1.78	1.29	-0.346	1.17	2.05	0.894	0.27	-0.339
ATATGTAGGCTAGCTGGGGTCATTCAGACTAGGC	3.02	3.59	1.99	1.43	4.96	4.2	2.76	4.77	3.63
GATACATGGTCAAGGCCAGAGTACGCGTATTGAT	0.856	0.785	0.985	-0.244	0.439	0.149	-0.41	-0.256	0.0812
CGTCCAAGGTCAATGCTAGGTCAGTCAAAGCATT	5.08	7.7	6.73	3.62	5.82	4.52	2.99	5.1	3.23
CCTTACGGGTCACGAGGTTTTAGCACGACGAGCG	3.71	5.63	5.4	1.57	6.87	3.12	0.658	5.64	1.4
GCGACTGGGGCATTAGCAGGTTACCATAACTTAA	0.877	0.345	0.226	0.29	0.0797	0.892	0.101	-0.196	-0.236
CCTAATGGGCCAAGGTCATTGATCAGTCAAAGCA	3.46	3.94	3.82	1.91	3.73	3.4	2.52	3.37	3.34
GGAACGAGGGCAAGTTGCTAGCAGAGTTTGATGG	1.37	1.23	2.1	2.26	0.745	0.911	-0.229	0.604	1.44
TCTACTAGGTCAACGATGGTCAGCTAATCTGCTA	3.59	4.28	5.16	1.89	3.07	3.2	1.37	2.27	0.629
CGTCCAAGGTCAAAGAGGTCAGTGAATGCCGAGT	5.66	7.1	7.62	4.35	7.47	4.48	3.36	7.77	6.32
ACCGAAAGGTCGAAGGTGAGTATACCCACCCGAA	2.51	4.53	4.2	1.35	5.27	2.11	-0.114	2.95	0.383
ACTATTAGTTGAGACGAGTGCAACCGATAGGTTG	-0.322	0.00696	0.277	0.58	0.199	0.501	-0.775	0.942	1.49
ATCTCGAGGTAAGACTCAGTTCAGTGAAGAACGC	0.343	0.254	0.121	0.0712	-0.00615	1.24	0.382	0.704	1.13
TCGGGTAGGTTAGGGGCATTCAGAATGGCGTCGA	1.88	1.07	1	0.943	1.02	2.44	1.61	1.57	1.79
CCAGACAGGTGAGAAGCTAACTCAGCCTCGATTA	0.0853	-0.181	0.0316	-0.135	0.129	0.183	-0.194	-0.228	-0.0982
ACTAGCAGGCGAAGTTTGGGTCACTCAAACAAAG	1.48	0.795	0.54	-0.3	0.656	1.91	0.813	0.191	-0.246
GCATATAGGTAATACAAGTTGAAAGTCCGATTGT	0.185	0.232	0.481	0.331	0.404	1.76	-0.418	0.409	0.193
CCTGACGGGTCACGAGGTTATAGCACGACGAGCG	3.55	5.83	5.33	1.42	6.19	3.3	1.14	4.62	1.87
